# Assay results from PubChem BioAssay AID504832 (National Center for Advancing Translational Sciences (NCATS), 2011).
# In all, about 310,000 compounds went through this assay and about 18,000 (5.8%) were called active. Another 22% or so got no clear call; they are omitted. The list comes from a sample in which actives are over-represented; it also holds similar structures and randomly drawn compounds. Values without a mark were called inactive. Calls come from the whole dose curve; as a rule, active = well fitted inhibition curve with a large enough effect; inconclusive = small, poorly fitted or top-dose-only effect, or another doubt; inactive = no such curve, though single readings can be large or run the other way.
# Assay: Primary qHTS for delayed death inhibitors of the malarial parasite plastid, 48 hour incubation
# Conditions: P. falciparum luciferase growth in erythrocytes; series mostly up to 28.7 µM; activity change, negative = inhibition: at the top concentration
# Excerpt: The goal of this screen is to discover new antimalarial compounds that act by inhibiting the development of the apicoplast in the malarial parasite Plasmodium falciparum. The biochemical processes that make this organelle essential for erythrocytic stage parasites are not well understood. However, antibiotics such as azithromycin and tetracycline, which target the apicoplast translational machinery, have a potent antimalarial effect.
# We have developed a cell-based assay that measures parasite growth based on the expression of an integrated copy of a firefly luciferase reporter. To detect small molecules that cause this "delayed death" phenotype, erythrocytes infected with the luciferase-expressing parasites were incubated with compounds for either one or two generations, corresponding to 48 and 96 hours, respectively. Compounds that inhibit parasite growth in the second generation, but not the first, should be enriched in antimalarials that target the apicoplast. Growth inhibition is detected by a decrease in luciferase activity.
# Assay Provider: David Fidock and Eric Ekland, Columbia University
# Keywords: NIH Roadmap, MLPCN, MLI, MLSMR, qHTS, NCGC, qHTS, malaria, luciferase, viability
# Four microliters of culture medium (RPMI 1640 with 0.5% w/v Albumax (GIBCO), 24 mM sodium bicarbonate and 10 ug/mL gentamycin) were dispensed by a Multi-drop Combi into white solid 1536-well plates (Grenier) and 23 nL compound was added by a pin tool. Four microliters of infected erythrocytes (2% hematocrit, 0.1% parasitemia final concentration) in culture medium were dispensed and the plates incubated for 48 hours at 37 C in 5% CO2. Two microliters of luciferase detection reagent was added and luminescence was detected by a ViewLux (PerkinElmer) reader.
# % is set by controls: 0 for no effect and ±100 for the full control effect; potency is the fitted concentration of half-maximal effect.
Structure (SMILES),"activity change, negative = inhibition",Potency
O=S(=O)(O)Oc1c[nH]c2ccccc12,–,7.38 µM (active)
COC(=O)c1[nH]c2ccccc2c1NC(=O)CN1CCCc2ccccc21,–,2.08 µM (active)
Cc1ccc(Cc2nnc(SCC(=O)Nc3ccc(C)cc3C)[nH]c2=O)cc1,10.8%,–
O=C(CN(C(=O)CCC(=O)Nc1nccs1)c1ccc(F)cc1)NCc1ccc2c(c1)OCO2,-25.3%,–
COC(=O)c1ccc(-c2c(-c3ccccc3)ncc3cc(OC)c(OC)cc23)cc1,-4.69%,–
Cc1cc(NC(=O)c2cnn3cccnc23)n(-c2ccccc2)n1,-9.66%,–
Cc1ccc(-c2csc(NC(=O)c3cccs3)n2)cc1,-29.7%,–
O=C(CSc1ccc(-c2cccs2)nn1)Nc1ccccc1F,26%,–
CC(=O)N/C(=N/c1nc(C)cc(C)n1)Nc1ccc(F)cc1F,-15.7%,–
Cc1ccc(Oc2nc3ccccc3n3c(C)nnc23)cc1,15.2%,–
O=C(CC1N=C2c3ccccc3N=C(SCc3ccccc3Cl)N2C1=O)NCc1ccco1 (stereo not given),–,4.65 µM (active)
COCCNC(=O)c1ccccc1NS(=O)(=O)c1ccc(C)c([N+](=O)[O-])c1,-2.7%,–
CCN(CC)C(=O)c1sc2nc(-c3ccccc3)ccc2c1N,189%,–
COc1ccc(CCNC(=O)C(=O)NCC2OCCN2S(=O)(=O)c2ccc(OC)c(C)c2)cc1 (stereo not given),-8.72%,–
O=C(NC1CCN(Cc2ccccc2)CC1)c1ccccc1F,9.94%,–
CCN(Cc1ccccc1)C(=O)Cc1ccc(OC)c(S(=O)(=O)N2CCOCC2)c1,-15.6%,–
CC(=O)N1CCc2cc(S(=O)(=O)NC3CCCCC3)ccc21,-10.2%,–
C[C@@H]1NC(=O)[C@@]2(C)[C@@H](c3ccccc3)[C@H]3COc4ccccc4[C@@H]3N2C1=O,5.3%,–
COCCNC(=O)C(c1ccc(C)o1)N(Cc1ccccc1)C(=O)Cn1nnc2ccccc21 (stereo not given),-22.6%,–
O=S(=O)(c1ccccc1)c1nc(Cc2ccccc2)oc1N1CCOCC1,2.87%,–
CCOC(=O)c1c(S(=O)(=O)Nc2cccc(Cl)c2)c(C)n(C)c1C,-8.53%,–
O=C1NC(=O)C(c2ccc(Cl)cc2)N1 (stereo not given),11.5%,–
CCCOc1ccc(NC(=O)C2CCCNC2=O)cc1 (stereo not given),24.6%,–
COc1ccccc1NC(=O)COC(=O)Cc1ccc(S(=O)(=O)N2CCCCC2)s1,11.4%,–
O=C(NCc1ccco1)c1ccc([N+](=O)[O-])cc1Cl,14.9%,–
O=C(Cc1ccc(Br)cc1)NCCN1CCOCC1,5.97% [at 0.00184 µM],–
CCOC(=O)C1(CCOC)CCN(Cc2cc3ccccc3s2)CC1,37.1%,–
COc1ccc(NC(=S)NCCNC(C)=O)cc1,6.26%,–

Structure (SMILES),"activity change, negative = inhibition",Potency
Cc1[nH]c(C)c(S(=O)(=O)N2CCC(C)CC2)c1C(=O)N1CCCC1,5.99%,–
COc1ccc(C(=O)Nc2ccc(C3(C#N)CCCC3)cc2)cc1OC,76%,–
C/C(=N\NC(=O)Cc1ccc(Cl)cc1)c1ccccn1,–,1.47 µM (active)
COc1ccccc1CN1CCN(C(=O)Cc2ccccc2)CC1,0.183%,–
CCCCN(C(=O)C1CCC1)c1c(N)n(Cc2ccccc2)c(=O)[nH]c1=O,-25.9%,–
CC(C)NC(=S)NN=C1CCCCCCCCCCC1,–,11.7 µM (active)
Cc1nnnn1/C(=C\c1ccccc1)C(=O)OCC(=O)N1CC2(C)CC1CC(C)(C)C2 (stereo not given),–,11.7 µM (active)
O=C(CN1CCCCCC1)Nc1ccc(Cl)cc1F,25.3%,–
COc1ccc(-c2ocnc2C(=O)Nc2ccc3c(c2)CCC3)cc1,16.9%,–
O=C(Nc1ccc(Br)cn1)c1ccc([N+](=O)[O-])o1,-37.6%,–
COc1ccc(N2CCC(CNC(=S)Nc3c(C)cccc3C)C2)cc1 (stereo not given),–,11.7 µM (active)
O=C(CCCC(=O)N1CCN(c2cccc(Cl)c2)CC1)c1ccccc1,-4.33%,–
COc1cccc(NC(=O)NCc2ccc(F)cc2)c1,17.6%,–
O=C(NCc1nnc(SCC(=O)N2CCCCCC2)o1)c1ccc(F)cc1,-11.3%,–
Cc1ccc(NC(=O)CSc2nn3c(=O)c(C)nnc3s2)cc1Cl,–,13.1 µM (active)
O=C1NNC(c2ccccc2)=N/C1=C\c1ccc(Cl)cc1,–,6.57 µM (active)
CC(C)c1ccc(-c2noc(C3CCCN(S(C)(=O)=O)C3)n2)cc1 (stereo not given),37.3%,–
COc1ccc(S(=O)(=O)N2CCC(C(=O)N3CCc4ccccc4C3)CC2)cc1OC,-23.1%,–
CC(C)(C)c1cc[n+](-c2[nH]c(=O)sc2/C=N/N=C(\[O-])c2ccccc2)cc1,-0.526%,–
COc1ccc(Nc2ncnc3sc(-c4ccccc4)cc23)c(OC)c1,-11%,–
CC(=O)c1cccc(OCc2cc(C(=O)NC(C)Cc3cccnc3)no2)c1 (stereo not given),0%,–
O=C(Nc1cccc(C(F)(F)F)c1)c1ccc(N2CCNCC2)c([N+](=O)[O-])c1,–,2.62 µM (active)
CCN1CCN(c2ccc(S(=O)(=O)N3CCCCC3)cc2NC(=O)c2cccc(NC(C)=O)c2)CC1,–,13.1 µM (active)
COc1ccc(CCNC(=O)C(=O)NCc2ccccc2C)cc1OC,-8.37%,–
Cc1ccc(OCCCC(=O)Nc2ccc(S(=O)(=O)Nc3cc(C)nc(C)n3)cc2)cc1,-5.9%,–
COc1cccc(-c2ccc(SCC(=O)N3CCN(c4ccccc4)CC3)nn2)c1,-4.56%,–
O=C(c1cc2cc(F)ccc2[nH]1)N1CCN(c2ccc(F)cc2)CC1,-3.15%,–
